# Source: PubChem BioAssay
# Only some compounds are listed: those with a hit (about 5.7% of all), similar ones and a draw of the others.
# DAX1 inh-1 = DAX1 (NR0B1) inhibition, primary screen; HEK293T StAR-luciferase reporter, SF-1/DAX-1 repression relief; inhibition, % at 6.8 µM; 370,000 tested, 1.1% active;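 active means inhibition above the mean over all tested compounds plus 3 SD, cut at about 3.6% in these data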;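 further: 0% = DAX-1 cells with DMSO and 100% = cells lacking DAX-1 with DMSO; higher inhibition means more luminescence from relief of DAX-1 repression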
# DAX1 inh-2 = inhibits human nuclear receptor DAX1. P51843. HEK293 Gal4-DAX1 luciferase reporter, luminescence. inhibition, % at 6.75 µM. 340,000 tested, 0.99% active. AID 504766;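 active means inhibition above the mean over all tested compounds plus 3 SD, cut at about 4.2% in these data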;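 further: 0% = DAX1-transfected cells with DMSO and 100% = empty-vector control cells with DMSO; inhibition shows as a rise in luminescence from relieved DAX1 repression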
# AHR activator = human AHR activation; AHR-responsive luciferase reporter cells, luminescence; activation, % at 5 µM; 320,000 tested, 2.5% active; AID 2796; in the data active means activation above about 47%;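 further: 0% = vehicle wells and 100% = reference agonist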
# Target sequence (P35869 whole entry, looked up): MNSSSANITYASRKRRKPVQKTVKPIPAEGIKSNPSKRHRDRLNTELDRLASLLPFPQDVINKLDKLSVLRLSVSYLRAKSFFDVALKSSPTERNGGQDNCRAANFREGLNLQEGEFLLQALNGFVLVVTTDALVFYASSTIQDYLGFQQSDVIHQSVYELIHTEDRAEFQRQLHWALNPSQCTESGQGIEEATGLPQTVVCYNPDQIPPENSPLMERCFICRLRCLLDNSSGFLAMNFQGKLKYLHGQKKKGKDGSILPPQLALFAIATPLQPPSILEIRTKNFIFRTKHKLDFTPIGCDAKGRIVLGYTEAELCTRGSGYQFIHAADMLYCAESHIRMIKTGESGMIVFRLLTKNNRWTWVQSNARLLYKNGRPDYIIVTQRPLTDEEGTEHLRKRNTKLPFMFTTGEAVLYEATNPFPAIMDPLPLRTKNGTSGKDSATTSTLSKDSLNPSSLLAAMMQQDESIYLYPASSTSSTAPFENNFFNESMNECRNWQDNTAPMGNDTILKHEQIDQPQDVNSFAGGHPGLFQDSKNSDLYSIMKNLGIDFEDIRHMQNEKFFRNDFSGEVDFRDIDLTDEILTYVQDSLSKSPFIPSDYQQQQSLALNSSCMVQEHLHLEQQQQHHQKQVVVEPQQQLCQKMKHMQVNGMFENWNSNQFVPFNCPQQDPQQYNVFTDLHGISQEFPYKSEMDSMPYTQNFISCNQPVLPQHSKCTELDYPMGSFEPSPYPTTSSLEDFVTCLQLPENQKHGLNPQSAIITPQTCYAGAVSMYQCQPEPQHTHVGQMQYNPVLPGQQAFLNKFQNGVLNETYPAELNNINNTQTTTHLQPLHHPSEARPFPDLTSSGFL
# ssDAF12 agonist = activators of S. stercoralis DAF-12 nuclear receptor. AID 652126. activation, % at 6.8 µM. HEK293 ssDAF-12/GRIP1 lit1-tk-luc reporter, luminescence; % of 3 µM dafachronic acid response. 370,000 tested, 1% active;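 active means activation above the mean over all tested compounds plus 3 SD, cut at about 0.9% in these data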;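 further: 0% = DMSO-only wells and 100% = 3 µM delta7-dafachronic acid wells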
# hgDAF12 agonist = hgDAF-12 agonism, primary luciferase screen. HEK293 GAL4-hgDAF12 UAS-luciferase reporter, agonist luminescence; normalized to butyrate control. activation, % at 6.8 µM. 370,000 tested, 1.8% active. AID 687014;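 active means activation above a cutoff set at the mean of all screened compounds plus 3 SD, cut at about 10% in these data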;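 further: 0% = DMSO wells and 100% = sodium butyrate wells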
# hcDAF12 agonist = activates DAF-12 receptor from parasite H. contortus; HEK293 hcDAF-12 lit1-tk-luc reporter, luminescence; 0% DMSO, 100% Δ7-dafachronic acid; activation, % at 6.8 µM; 370,000 tested, 1.4% active; AID 652067;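 active means activation above the mean of all tested compounds plus 3 SD, cut at about 5.5% in these data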;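 further: 100% = response to 3 µM Δ7-dafachronic acid high control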
# Numbers without * were called inactive; · = no result given.
SMILES,DAX1 inh-1,DAX1 inh-2,AHR activator,ssDAF12 agonist,hgDAF12 agonist,hcDAF12 agonist
Cc1noc(C(=O)Nc2ccc(F)cc2F)c1Cl,0.1,4.2*,·,0.2,3.0,0.0
O=C(COc1ccc(Br)cc1Br)NC(=O)NC1CCCC1,4.0*,4.1,-0.1,-0.5,7.2,5.3
Cc1ccc2nc3ccc(N4CCN(C)CC4)nn3c(=O)c2c1,4.3*,2.8,15.1,-0.9,8.4,5.7*
COc1ccc(OC)c(NC(=O)c2cc3ccccc3o2)c1,1.1,2.1,61.5*,0.1,2.8,4.6
COc1ccc(C(=O)Nc2cc(OC)nc(OC)n2)cc1,2.5,0.8,9.2,0.0,11.9*,3.5
Cc1cccc2nc(CSc3ccccc3N)cn12,2.2,3.3,16.8,0.7,7.6,4.0
Cc1cccc(NC(=O)c2ccc3c(c2)OCCO3)n1,·,0.1,10.4,·,·,·
CC(=O)c1sc(NC(=O)COc2ccccc2)nc1C,2.2,4.5*,10.8,-0.1,9.6,2.0
O=C(NC1CCS(=O)(=O)C1)C1CCCC1 (configuration not stated),0.3,1.5,-1.2,-1.5,-1.3,-2.6
CC(C)C(=O)Nc1cccc(-c2csc(-c3ccccc3)n2)c1,0.4,-1.4,68.1*,-1.3,2.9,0.0
O=C(Nc1ccc(C(F)(F)F)cc1)c1csc(-c2ccncc2)n1,-0.7,-0.7,66.5*,-1.1,0.0,0.8
CCc1ccc(/C=C\C(=O)N2CCCC2)cc1,0.3,1.4,-6.8,-1.6,3.5,0.5
CC(=O)Nc1cccc(-n2nnc(SCC(=O)Nc3ccc(F)c(Cl)c3)n2)c1,-0.6,·,5.2,-1.4,-0.6,1.4
COc1ccc2sc(-c3ccccc3OC)c(-c3ccc(SC)cc3)c2c1,3.8*,·,·,-1.2,1.0,-0.1
COc1cc(OC)cc(C(=O)Nc2ccc(-n3cnnn3)c(C)c2)c1,0.4,-0.5,-10.9,-1.2,3.2,-0.6
CCn1c(SCc2ccccc2)nnc1-c1cccnc1,0.1,-1.0,9.7,-1.6,-2.4,0.6
COc1ccc(-c2cc(N)n(S(=O)(=O)Cc3ccccc3)n2)c(OC)c1,-1.4,0.4,62.3*,-1.1,-0.5,-1.2
CCn1c(=O)c2cc(C(=O)N3CCN(C)CC3)sc2c2ccccc21,-0.1,-0.9,37.1,0.1,-3.4,-0.6
CCN(CC)c1ccc(/C=N/Nc2nn[nH]n2)cc1,-0.7,2.6,2.9,-2.5,-3.7,-3.7
COc1ccc(NC(=O)c2c(C)nn(-c3ccccc3)c2Cl)cc1,0.1,5.1*,14.7,-1.0,2.0,0.7
CC(C)(C)c1ccc(NC(=O)CC2(C(F)(F)F)OCCO2)cc1,3.3,1.3,15.0,-0.4,9.3,2.9
O=S(=O)(c1ccc(F)cc1)N1CCN=C1SCc1cccnc1,0.7,7.1*,1.7,-1.2,1.0,-1.2
O=C1OCC2=C1C(c1ccc(F)cc1)c1cc3c(cc1N2)OCO3 (configuration not stated),4.2*,0.1,·,-0.6,-4.9,-0.4
Cc1noc(C)c1COc1ccc(C(=O)Nc2ncccc2O)cc1,2.7,0.1,-2.2,-0.9,10.7*,-1.2
CCCCOc1ccc(C(=O)NCCCC(=O)N2CCCCC2)cc1,-0.6,-1.1,1.2,0.1,-1.7,-0.5
SMILES,DAX1 inh-1,DAX1 inh-2,AHR activator,ssDAF12 agonist,hgDAF12 agonist,hcDAF12 agonist
O=C(CN(Cc1ccccc1)C(=O)c1csnn1)NCc1ccc2c(c1)OCO2,-0.4,-0.6,7.1,0.8,2.8,5.8*
O=C(CSc1nc2ccccc2s1)NCCOc1ccc(Cl)cc1,-0.5,0.3,48.1*,-1.2,-0.6,-1.8
O=c1cc(-c2ccc(O)cc2)oc2ccccc12,2.6,3.1,1.9,-1.1,8.7,1.0
O=C(C1CCCN(S(=O)(=O)c2cc(Cl)ccc2Cl)C1)N1CCCCCC1 (configuration not stated),-4.4,-1.0,1.1,-0.9,-3.8,-2.6
CCOC(=O)CNC(=O)c1cnc(Nc2ccccc2OC)c2ccccc12,0.1,-0.8,3.7,-0.8,-0.1,-1.6
CSc1nc2ccc(NC(=O)NC(=O)c3c(F)cccc3F)cc2s1,0.5,3.5,-0.6,-0.6,1.6,-1.3
COc1cc2ccc(CC(N)=O)cc2cc1OC,-0.3,0.5,·,-1.0,1.5,-1.8
COCCOC(=O)c1[nH]c2c(c1C)C(=O)CC(c1ccco1)C2 (configuration not stated),2.9,-0.8,56.1*,-0.7,-3.4,0.0
N#Cc1ccccc1NC(=O)CN1C(=O)NC2(CCCC2)C1=O,0.1,4.7*,18.4,-0.8,-1.2,4.9
O=C(c1ccc(-c2ccccc2Cl)o1)N1CCCC(C(F)(F)F)C1 (configuration not stated),3.2,1.0,-0.3,-1.1,3.4,0.2
CCOC(=O)[C@H]1[C@H]2COc3ccc(OC)cc3[C@@H]2N2C(=O)CN(Cc3ccco3)C(=O)[C@@]12C,-0.2,-0.6,-2.9,-0.9,-1.8,-0.5
CC(C)N1CCC1(C)C(=O)Nc1ccc2cn[nH]c2c1 (configuration not stated),0.5,·,·,-0.5,2.3,3.0
COc1cccc(CNC(=O)CN(C)S(=O)(=O)c2ccc(Br)s2)c1,0.1,10.4*,0.8,-1.2,0.0,-2.8
COc1cc(/C=C2/CCCC(C(=O)C(F)(F)F)=C2O)ccc1O,0.7,1.2,1.4,-1.6,-0.6,-1.4
Cc1ccc(NC(=O)c2cnccn2)cc1C,1.8,4.6*,1.6,-0.4,11.4*,3.1
COc1ccc(OC)c(S(=O)(=O)Nc2ccc(-c3ccc4nnc(C)n4n3)cc2)c1,1.7,3.1,2.1,-0.9,0.8,4.2
COC(=O)c1sc2nc(CSc3nc4ccc(C)cc4[nH]3)[nH]c(=O)c2c1C,0.4,-0.7,14.3,-0.7,-0.5,6.1*
NC(=S)n1[nH]c(-c2ccc([N+](=O)[O-])cc2)c(N=Nc2cccc(Cl)c2)c1=O,-1.0,-0.3,·,-1.1,0.6,-1.8
O=c1c2ccccc2oc2cc(OCc3cccc(F)c3)cc(O)c12,-0.4,-0.5,·,0.1,3.8,-0.8
O=c1oc2ccccc2c(Nc2cccc3ccccc23)c1[N+](=O)[O-],0.1,0.0,43.9,-0.7,-2.2,1.5
